# Assay results published in PubChem BioAssay (NCI).
# Values joined by “and” are separate entries in the source; they are usually repeats but may differ in a detail not shown here. Equal values may be shown once. This is part of a sample that, as a whole, favours compounds with a hit. Of some 79,000 tested, about 15% had one in any assay. Active and inactive are the calls of the source. Cut-off read from the data, not from the text of the source: active = growth inhibition above about 70%; inactive = the rest.
# Assay: NCI Yeast Anticancer Drug Screen. Data for the mlh1 rad18 strain (AID 175)
# Settings: S. cerevisiae mlh1 rad18 strain growth inhibition; at 50.0 µM (retest, dose inferred, filed as 5.0); active compounds read high
# Outline: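 Read-out is yeast growth inhibition, calculated against vehicle-only controls. The compound was applied to a strain engineered with DNA damage repair alterations.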
row,Structure (SMILES),growth inhibition
1,C#C[C@]1(OC(C)=O)CC[C@H]2[C@@H]3CCC4=CC(=O)CC[C@@H]4[C@H]3CC[C@@]21C,19% (inactive)
2,COc1ccc(CC2=CC(=O)C(=O)C=C2C)cc1,51% (inactive)
3,O=C(O)CCC/C(=N\Nc1ccccc1)C(=O)O,98% (active)
4,S=c1[nH]c2ccc(Br)cc2c(=S)n1-c1ccccc1,5% (inactive)
5,CC1(C)OC2C(COC(c3ccccc3)(c3ccccc3)c3ccccc3)OC(n3cnc4c(N)ncnc43)C2O1 (stereo unspecified),95% (active)
6,O=[N+]([O-])c1cnc(F)c(Br)c1,99% (active)
7,C=C(C#N)C(=O)OCC(CC)CC.C=C(C#N)C(=O)OCC(CC)CC.CS(C)=O.CS(C)=O.Nc1c(N=Nc2ccc(-c3ccc(N=Nc4cc(S(=O)(=O)[O-])c5ccccc5c4N)cc3)cc2)cc(S(=O)(=O)[O-])c2ccccc12.[Pt+2],97% (active)
8,CCCCCCCCCCS(=O)(=O)Nc1ccc(C(=O)NN)cc1,87% (active)
9,COC(=O)c1ccc(C)cc1CC1Cc2cc(C)ccc2C1=O (stereo unspecified),85% (active)
10,CCCCCOCC(=O)OC,7% (inactive)
11,COc1ccc(C2c3cc4c(cc3OC(N3CCOCC3)C2C)OCO4)c(OC)c1 (stereo unspecified),96% (active)
12,COC1/C=C\OC2(C)Oc3c(C)c(O)c4c(c3C2=O)C2=NC(C)(C)N(c3ccccc3)C2=C(NC(=O)/C(C)=C\C=C\C(C)C(O)C(C)C(O)C(C)C(OC(C)=O)C1C)C4=O (stereo unspecified),86% (active)
13,C/C(=C/C(=O)N1c2ccccc2CC1c1c[nH]c2ccccc12)C(=O)O (stereo unspecified),15% (inactive)
14,CSc1nc(C)c(C(=O)CCN2CCOCC2)s1,88% (active)
15,Cn1c(=S)c2[nH]c(=S)[nH]c2n(C)c1=O,93% (active)
16,CC(C)CCC(C)(C)c1cc(O)ccc1O,99% (active)
17,CCc1c(-c2ccccc2)c(CN2CCCCC2)c2ccccn12,5% (inactive)
18,Clc1ccc(CN2COc3c(ccc4cccnc34)C2)c(Cl)c1,98% (active)
19,Cc1[nH]c2ccccc2c1/C=C1/CCCCCCC1=O,72% (active)
20,CCOC(=O)c1ccc(NC(=O)O/N=C(/Cl)CC)cc1,86% (active)
21,COC1OC(COC(=O)c2ccccc2)CC1F (stereo unspecified),-54% (inactive)

# Same assay, conditions: S. cerevisiae mlh1 rad18 strain growth inhibition; at 50.0 µM; active compounds read high
row,Structure (SMILES),growth inhibition
1,NC1=NC2=C(CCCC2)C(c2cccs2)S1 (stereo unspecified),60.6% (inactive)
2,CCC(C)(C)NCCCCCNc1cc(OC)cc2cccnc12,68.8% (inactive)
3,C/C(=N\NC(=S)Nc1ccc([N+](=O)[O-])cc1)c1nc2ncccc2[nH]1,60.1% (inactive)
4,COC(=O)c1ccc(SCC(=O)c2ccc([N+](=O)[O-])o2)cc1,98.5% (active)
5,CCCCCCCCCCCC(=O)OCCOP(=O)(OCC)OCC,79.2% (active)
6,COc1cccc2c1S(=O)(=O)C(c1ccccc1)=CC2=O,99.5% (active)
7,CC(C)(C)c1ccc(-n2c3nc(=O)n(-c4ccccc4C(F)(F)F)c(=O)c-3cc3ccccc32)cc1,65.6% (inactive)
8,CCOC(=O)c1cc(C)ccc1-c1ccc(C)cc1C(=O)OCC,75.5% (active)
9,NC(=O)C1C(=O)c2cccc3c2C1(Br)C(Br)CCC3 (stereo unspecified),99.3% (active)
10,COC(=O)/C(=C/C=C(c1ccccc1)c1ccccc1)N(C(C)=O)C(C)=O,99.6% (active)
11,Cc1ccc(C2COc3cc(O)c(O)cc3C2)cc1 (stereo unspecified),99.4% (active)
12,COc1cc(C2=NCCO2)cc(OC)c1OC,3.95% (inactive)
13,O=C1c2cccc3cc([N+](=O)[O-])cc(c23)C(=O)N1O,80.7% (active)
14,CCOc1ccccc1C(=O)Oc1cccc(C)c1,18.9% (inactive)
15,CCNc1cc(N)[n+](CC)c2n[nH]c(/N=C/c3cc(Cl)cc(Cl)c3O)c12,88.2% (active)
16,CC(=O)OC1=Cc2ccccc2C(c2ccccc2)c2ccccc21 (stereo unspecified),18.3% (inactive)
17,CCOC(=O)c1[nH]c(Br)c(-c2ccc(OC)c(OC)c2)c1Br,94.2% (active)
18,C#C[C@]1(OC(C)=O)CC[C@H]2[C@@H]3CCC4=CC(=O)CC[C@@H]4[C@H]3CC[C@@]21C,96.8% (active)
19,COc1ccc(CC2=CC(=O)C(=O)C=C2C)cc1,36.4% (inactive)
20,O=C(O)CCC/C(=N\Nc1ccccc1)C(=O)O,98.3% (active)

row,Structure (SMILES),growth inhibition
1,S=c1[nH]c2ccc(Br)cc2c(=S)n1-c1ccccc1,87.7% (active)
2,CC1(C)OC2C(COC(c3ccccc3)(c3ccccc3)c3ccccc3)OC(n3cnc4c(N)ncnc43)C2O1 (stereo unspecified),58.5% (inactive)
3,O=[N+]([O-])c1cnc(F)c(Br)c1,99.3% (active)
4,C=C(C#N)C(=O)OCC(CC)CC.C=C(C#N)C(=O)OCC(CC)CC.CS(C)=O.CS(C)=O.Nc1c(N=Nc2ccc(-c3ccc(N=Nc4cc(S(=O)(=O)[O-])c5ccccc5c4N)cc3)cc2)cc(S(=O)(=O)[O-])c2ccccc12.[Pt+2],96.5% (active)
5,CCCCCCCCCCS(=O)(=O)Nc1ccc(C(=O)NN)cc1,92.7% (active)
6,CC(=O)OCC(OC(C)=O)C(OC(C)=O)C(OC(C)=O)C(COC(C)=O)OC(C)=O (stereo unspecified),-24.4% (inactive) and 7.9% (inactive) and 2.5% (inactive)
7,COC(=O)c1ccc(C)cc1CC1Cc2cc(C)ccc2C1=O (stereo unspecified),70.7% (active)
8,CCCCCOCC(=O)OC,-15.1% (inactive)
9,COc1ccc(C2c3cc4c(cc3OC(N3CCOCC3)C2C)OCO4)c(OC)c1 (stereo unspecified),97.4% (active)
10,COC1/C=C\OC2(C)Oc3c(C)c(O)c4c(c3C2=O)C2=NC(C)(C)N(c3ccccc3)C2=C(NC(=O)/C(C)=C\C=C\C(C)C(O)C(C)C(O)C(C)C(OC(C)=O)C1C)C4=O (stereo unspecified),51.9% (inactive)
11,C/C(=C/C(=O)N1c2ccccc2CC1c1c[nH]c2ccccc12)C(=O)O (stereo unspecified),40.9% (inactive)
12,CSc1nc(C)c(C(=O)CCN2CCOCC2)s1,99.2% (active)
13,Cn1c(=S)c2[nH]c(=S)[nH]c2n(C)c1=O,97.2% (active)
14,OCC(O)C(O)C(O)C(O)C(SCc1ccccc1)SCc1ccccc1 (stereo unspecified),10.1% (inactive) and 3.6% (inactive) and 10.6% (inactive)
15,CC(C)CCC(C)(C)c1cc(O)ccc1O,97.6% (active)
16,CCc1c(-c2ccccc2)c(CN2CCCCC2)c2ccccn12,21.9% (inactive)
17,Clc1ccc(CN2COc3c(ccc4cccnc34)C2)c(Cl)c1,99.1% (active)
18,Cc1[nH]c2ccccc2c1/C=C1/CCCCCCC1=O,97.3% (active)
19,CCOC(=O)c1ccc(NC(=O)O/N=C(/Cl)CC)cc1,69.7% (inactive)
20,COC1OC(COC(=O)c2ccccc2)CC1F (stereo unspecified),92.2% (active)
